# Test results taken from PubChem BioAssay (NCATS).
# A number with no mark means an inactive call. Records with an inconclusive call do not appear. Where a call stands in place of a potency, no number is given. The source made the active and inactive calls. Unless noted, calls come from the whole dose curve; as a rule, active = well fitted curve in the direction sought with a large enough effect; inconclusive = small, poorly fitted or top-dose-only effect, or another doubt; inactive = no such curve, though single readings can be large; an effect the other way counts as inactive or inconclusive.
# Experiments:
# [1] = biological target: Rap guanine nucleotide exchange factor 3 (Homo sapiens) (UniProt O95398); test: Confirmatory qHTS for agonist of cAMP-regulated guanine nucleotide exchange factor 3 (EPAC1) (AID 1645881);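 note: EPAC1 catalysed release of BODIPY-GDP from Rap1B seen as fluorescence loss; nearly all actives have a fitted effect of over 75% in size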
# [2] = biological target: Rap guanine nucleotide exchange factor 4 (Homo sapiens) (UniProt Q8WZA2); test: Confirmatory qHTS for agonist of cAMP-regulated guanine nucleotide exchange factor 4 (EPAC2) (AID 1645884);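 note: nucleotide exchange releases bodipy-GDP from Rap1 and this lowers its fluorescence; nearly all actives have a fitted effect of over 65% in size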
# [3] = biological target: Rap guanine nucleotide exchange factor 4 (Homo sapiens) (UniProt Q8WZA2); test: Confirmatory qHTS for antagonist of cAMP-regulated guanine nucleotide exchange factor 4 (EPAC2) (AID 1645885); note: nearly all actives have a fitted effect of over 25% in size; note: potency is the fitted concentration of half-maximal effect
# [4] = biological target: Rap guanine nucleotide exchange factor 3 (Homo sapiens) (UniProt O95398); test: Confirmatory qHTS for antagonist of cAMP-regulated guanine nucleotide exchange factor 3 (EPAC1) (AID 1645880); details: EPAC1 Rap1B-BODIPY-GDP exchange, fluorescence; activity, negative = inhibition: at 115 µM (top of the series); note: nearly all actives have a fitted effect of over 55% in size; note: potency is the fitted concentration of half-maximal effect
# In short: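 Released BODIPY-GDP fluoresces less than Rap1-bound BODIPY-GDP; the signal is followed at 480/540 nm at 5-min intervals over 30 min, after 5 min at room temperature. Reactions contain 100 nM EPAC1, 250 nM RAP1B-BODIPY-GDP and 50 uM GDP; results are normalized to ATA and DMSO.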
# [5] = biological target: Rap guanine nucleotide exchange factor 3 (Homo sapiens) (UniProt O95398); test: Counterscreen qHTS for antagonist of cAMP-regulated guanine nucleotide exchange factor 3 (EPAC1) (AID 1645888)
# In short: (§1)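 Rap1B-BODIPY-GDP 250 nM + GDP 50 uM; cpds 7-pt, final 9.74 nM–152 uM (activator mode) or from 7.32 nM upwards (inhibitor mode); RT; FI 480/540 nm at 5 and 30 min, then ± cAMP, reread.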
# [6] = NCATS anti-infectives library activity on HEK293 viability as a counter-qHTS vs the C. elegans viability qHTS (AID 1745854);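 note: HEK293 cells exposed to compounds for 24 hr before the viability read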
# In short: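 Compound titrations (final up to 41.7 uM) were incubated with HEK293 cells for 24 hr at 37C under 5% CO2. Viable cells were quantified with CellTiter-Glo after 10 min at ambient temperature.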
# [7] = biological target: Tyrosyl-DNA phosphodiesterase 1 (Homo sapiens) (UniProt Q9NUW8); test: Confirmation Assay for Inhibitors of Tyrosyl-DNA Phosphodiesterase (TDP1) (AID 489007); details: recombinant human TDP1 enzymatic activity, dose-response; note: potency is the fitted concentration of half-maximal effect; nearly all actives have a fitted effect of over 40% in size
# In short: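 Loss of AlphaScreen signal reports Tdp1 cleavage of a dual-labelled DNA substrate. Conditions: 1 nM E. coli-derived enzyme, 15 nM substrate, 15 min compound preincubation, 5 min reaction, 10 min bead incubation, all at room temperature.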
# [8] = biological target: Rap guanine nucleotide exchange factor 3 (Homo sapiens) (UniProt O95398); test: Counterscreen qHTS for agonist of cAMP-regulated guanine nucleotide exchange factor 3 (EPAC1) (AID 1645889); note: nearly all actives have a fitted effect of over 40% in size; note: potency is the fitted concentration of half-maximal effect
# In short: as §1
# [9] = AP1 Signaling Pathway (AID 357; active = well fitted curve in either direction with a large enough effect, not every such curve was filed as active;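 note: ME-180 reporter cells stimulated with EGF at its EC50 level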); details: ME-180 (cervical carcinoma) AP-1-bla reporter, EGF-induced, beta-lactamase ratio, 5 h; at 7.69 µM (top of the series) unless noted
# In short: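 Read-out was the 460nm/530nm emission ratio (excitation 405nm) after CCF4 loading for 2.5 hours at room temperature. Cells carried an AP-1-driven beta-lactamase reporter, were stimulated with EC50 EGF plus compound for 5 hours, and AC50 values came from titrations.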
# [10] = Stat Signaling Pathway (AID 446; active = well fitted curve in either direction with a large enough effect, not every such curve was filed as active;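 note: ME-180 cervical cancer cells given 40 pM IL-6 alongside compound; SIE-controlled beta-lactamase reporter measured as 460/530 nm FRET emission ratio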)
# In short: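 Emission at 460 and 530 nm (excitation 405 nm) reports SIE-controlled beta-lactamase in ME-180 cells. Cells received compound with 40 pM IL-6 for 5 hrs at 37 C; data scaled between 300 pM IL-6 and 125 nM JAK-inhibitor controls.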
# [11] = biological target: Glucocorticoid receptor (Homo sapiens) (UniProt P04150); test: GR-GFP Redistribution (AID 450;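 active = compounds whose dose series gives a full or clear partial fitted curve of increased nuclear translocation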; note: potency is the fitted concentration of half-maximal effect); details: U2OS GR-GFP nuclear translocation, laser cytometry, 2 h
# Glucocorticoid receptor (Homo sapiens), sequence (P04150 whole entry, looked up): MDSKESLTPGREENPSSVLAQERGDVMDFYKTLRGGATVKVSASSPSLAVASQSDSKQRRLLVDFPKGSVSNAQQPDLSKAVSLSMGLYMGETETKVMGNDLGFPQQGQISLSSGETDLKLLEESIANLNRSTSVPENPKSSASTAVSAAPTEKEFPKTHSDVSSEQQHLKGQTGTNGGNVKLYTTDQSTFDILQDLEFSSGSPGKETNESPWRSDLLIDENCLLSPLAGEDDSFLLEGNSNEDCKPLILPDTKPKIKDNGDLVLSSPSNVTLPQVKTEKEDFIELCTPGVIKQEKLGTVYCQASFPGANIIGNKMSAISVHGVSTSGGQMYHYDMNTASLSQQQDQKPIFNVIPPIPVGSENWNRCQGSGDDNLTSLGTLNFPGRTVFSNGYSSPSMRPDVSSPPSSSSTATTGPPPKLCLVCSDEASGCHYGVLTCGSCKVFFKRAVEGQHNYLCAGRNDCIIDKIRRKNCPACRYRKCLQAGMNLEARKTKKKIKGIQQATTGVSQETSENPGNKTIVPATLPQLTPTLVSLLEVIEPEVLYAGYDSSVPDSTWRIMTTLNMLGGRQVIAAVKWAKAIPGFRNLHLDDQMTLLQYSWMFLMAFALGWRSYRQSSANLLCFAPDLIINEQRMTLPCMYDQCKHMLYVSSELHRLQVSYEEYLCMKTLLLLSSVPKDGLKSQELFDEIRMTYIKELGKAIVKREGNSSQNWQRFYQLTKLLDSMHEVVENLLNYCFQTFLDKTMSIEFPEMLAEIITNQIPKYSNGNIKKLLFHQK
# Rap guanine nucleotide exchange factor 4 (Homo sapiens), sequence (Q8WZA2 whole entry, looked up): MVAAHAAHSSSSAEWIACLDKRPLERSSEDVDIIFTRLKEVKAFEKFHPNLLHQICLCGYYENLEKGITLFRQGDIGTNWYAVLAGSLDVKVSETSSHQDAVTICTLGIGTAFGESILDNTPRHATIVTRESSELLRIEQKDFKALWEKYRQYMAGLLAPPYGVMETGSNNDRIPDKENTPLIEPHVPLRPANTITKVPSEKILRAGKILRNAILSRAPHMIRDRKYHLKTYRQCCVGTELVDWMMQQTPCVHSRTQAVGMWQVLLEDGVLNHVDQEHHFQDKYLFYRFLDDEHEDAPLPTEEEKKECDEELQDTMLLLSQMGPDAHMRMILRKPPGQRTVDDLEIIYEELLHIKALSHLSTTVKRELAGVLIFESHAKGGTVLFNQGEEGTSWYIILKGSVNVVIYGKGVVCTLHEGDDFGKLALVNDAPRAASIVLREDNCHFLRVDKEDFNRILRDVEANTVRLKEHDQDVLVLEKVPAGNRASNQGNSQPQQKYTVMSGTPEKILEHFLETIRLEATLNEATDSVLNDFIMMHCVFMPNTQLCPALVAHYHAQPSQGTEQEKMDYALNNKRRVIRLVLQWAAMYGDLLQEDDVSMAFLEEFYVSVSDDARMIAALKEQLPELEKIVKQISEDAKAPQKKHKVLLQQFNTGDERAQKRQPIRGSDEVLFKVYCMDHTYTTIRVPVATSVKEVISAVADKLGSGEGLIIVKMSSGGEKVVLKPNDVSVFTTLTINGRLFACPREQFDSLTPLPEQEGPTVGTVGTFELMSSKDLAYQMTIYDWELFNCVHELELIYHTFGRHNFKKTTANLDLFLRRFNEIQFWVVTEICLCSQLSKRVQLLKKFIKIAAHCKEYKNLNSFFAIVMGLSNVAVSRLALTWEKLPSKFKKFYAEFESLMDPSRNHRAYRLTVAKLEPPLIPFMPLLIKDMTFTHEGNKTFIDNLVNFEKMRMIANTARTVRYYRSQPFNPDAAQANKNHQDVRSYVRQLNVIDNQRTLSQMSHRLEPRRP
# Rap guanine nucleotide exchange factor 3 (Homo sapiens), sequence (O95398 whole entry, looked up): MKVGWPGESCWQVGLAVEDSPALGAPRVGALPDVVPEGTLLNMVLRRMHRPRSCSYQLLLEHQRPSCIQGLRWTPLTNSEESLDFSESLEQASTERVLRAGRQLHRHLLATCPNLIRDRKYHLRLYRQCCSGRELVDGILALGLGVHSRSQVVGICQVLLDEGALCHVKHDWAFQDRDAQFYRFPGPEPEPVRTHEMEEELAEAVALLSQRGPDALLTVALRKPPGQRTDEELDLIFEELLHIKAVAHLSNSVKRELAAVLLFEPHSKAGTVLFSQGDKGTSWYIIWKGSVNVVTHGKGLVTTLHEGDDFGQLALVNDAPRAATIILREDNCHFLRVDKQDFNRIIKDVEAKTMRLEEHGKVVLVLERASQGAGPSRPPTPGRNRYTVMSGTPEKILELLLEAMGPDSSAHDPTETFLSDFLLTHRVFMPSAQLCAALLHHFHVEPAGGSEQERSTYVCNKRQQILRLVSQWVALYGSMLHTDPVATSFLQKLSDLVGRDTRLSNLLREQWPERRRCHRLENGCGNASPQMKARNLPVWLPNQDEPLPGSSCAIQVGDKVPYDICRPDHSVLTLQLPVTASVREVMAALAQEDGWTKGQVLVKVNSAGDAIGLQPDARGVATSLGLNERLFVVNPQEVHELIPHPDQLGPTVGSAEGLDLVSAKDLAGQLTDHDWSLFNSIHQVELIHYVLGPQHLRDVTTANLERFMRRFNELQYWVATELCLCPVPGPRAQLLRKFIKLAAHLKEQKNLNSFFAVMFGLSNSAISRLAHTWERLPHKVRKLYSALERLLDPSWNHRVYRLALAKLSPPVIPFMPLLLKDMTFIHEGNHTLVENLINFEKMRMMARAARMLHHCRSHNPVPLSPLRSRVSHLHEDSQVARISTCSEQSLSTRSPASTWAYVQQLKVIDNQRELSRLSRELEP
# Tyrosyl-DNA phosphodiesterase 1 (Homo sapiens), sequence (Q9NUW8 whole entry, looked up): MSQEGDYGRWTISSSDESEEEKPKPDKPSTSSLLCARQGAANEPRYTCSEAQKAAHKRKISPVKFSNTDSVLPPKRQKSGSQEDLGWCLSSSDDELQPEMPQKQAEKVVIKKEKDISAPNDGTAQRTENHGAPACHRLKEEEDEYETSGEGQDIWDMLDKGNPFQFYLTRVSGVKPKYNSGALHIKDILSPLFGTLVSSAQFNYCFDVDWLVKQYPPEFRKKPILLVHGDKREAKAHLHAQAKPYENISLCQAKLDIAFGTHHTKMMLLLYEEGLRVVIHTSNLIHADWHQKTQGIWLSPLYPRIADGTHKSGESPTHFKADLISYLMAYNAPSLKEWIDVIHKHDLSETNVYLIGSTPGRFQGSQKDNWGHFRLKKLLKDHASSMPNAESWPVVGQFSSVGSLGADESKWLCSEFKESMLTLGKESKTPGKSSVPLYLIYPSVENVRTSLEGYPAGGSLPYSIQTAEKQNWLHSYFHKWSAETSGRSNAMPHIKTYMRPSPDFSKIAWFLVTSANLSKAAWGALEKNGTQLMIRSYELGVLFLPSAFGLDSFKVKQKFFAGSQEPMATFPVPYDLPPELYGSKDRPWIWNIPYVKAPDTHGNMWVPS
structure (smiles),measurement,setting,value
COC(=O)CC1(C(=O)OC)Oc2ccc(Br)cc2C(=O)N1c1cccc(Cl)c1Cl (stereo not drawn),Potency,[1],inactive
same,Potency,[2],inactive
same,Potency,[3],1.69 µM (active)
COc1cccc(Nc2nnc(-c3cc4ccc(O)cc4oc3=O)s2)c1,Potency,[4],inactive
same,Potency,[5],inactive
same,Potency,[6],inactive
CCc1cc(-c2n[nH]c(C)c2-c2ccccc2Cl)c(O)cc1OC,Potency,[1],inactive
same,Potency,[2],inactive
same,Potency,[3],inactive
CN(c1ccccc1)c1nc(N)c([N+](=O)[O-])c(N2CCCCC2)n1,Potency,[1],inactive
same,Potency,[2],inactive
CC[N+](C)(C)c1ccc(/C=C/c2ccnc3ccccc23)cc1,Potency,[1],inactive
same,Potency,[2],inactive
O=C(O)c1ccc(COc2ccccc2/C=C2/NC(=O)N(c3cccc(Cl)c3)C2=O)cc1,Potency,[7],10 µM (active)
same,Potency,[4],37.9 µM (active)
same,Potency,[5],inactive
Cc1cccc(N(C)S(=O)(=O)c2c[nH]c3ccc([N+](=O)[O-])cc23)c1,Potency,[1],inactive
same,Potency,[2],inactive
same,Potency,[3],inactive
C[n+]1ccc(/C=C/c2c[nH]c3ccccc23)cc1,Potency,[4],inactive
same,Potency,[5],inactive
same,Potency,[8],35.5 µM (active)
Cc1ccccc1NS(=O)(=O)c1ccc2c3c(cccc13)C(=O)N2C,Potency,[1],inactive
same,Potency,[2],inactive
c1ccc(-c2onc(-c3ccco3)c2-c2ccc3c(c2)OCO3)cc1,Potency,[1],inactive
same,Potency,[2],inactive
c1ccc(C(c2cccs2)c2c[nH]c3ccccc23)cc1 (stereo not drawn),Potency,[1],inactive
CCOc1ccc(C(=O)CCc2nc3ccccc3s2)cc1,Potency,[4],inactive
same,"activity change, negative = inhibition",[5],-7.41% [at 30.8 µM]
CCOc1ccc(S(=O)(=O)Nc2cc(SCC(=O)O)c(O)c3ccccc23)cc1,Potency,[4],67.5 µM (active)
same,Potency,[5],inactive
same,Potency,[8],56.2 µM (active)
CCOc1cc(/C=N/Nc2ccc(C(=O)O)cc2)ccc1OC(=O)c1ccccc1C,Potency,[1],inactive
same,Potency,[2],inactive
CC(C)C[C@@H](COc1ccccc1)N1CCN(CCc2ccccc2)CCC1=O,Potency,[1],inactive
same,Potency,[2],inactive
Cc1onc(-c2ccccc2Cl)c1C(=O)OCc1cnc(Cl)s1,Potency,[1],inactive
CC1CC(C)CN(C(=S)SCc2nc(N)nc(Nc3ccccc3)n2)C1 (stereo not drawn),Potency,[1],inactive
same,Potency,[2],inactive
N#CC(c1ccccc1)C(CC(=NO)c1ccccc1)c1ccccc1 (stereo not drawn),Potency,[1],inactive
same,Potency,[2],inactive
CCCCC[C@H]1CN(Cc2ccccc2)C(=O)[C@@H]1CC(=O)NCc1ccc(OC)cc1,Potency,[1],inactive
same,Potency,[2],inactive
same,Potency,[3],44.1 µM (active)
CCN(CC)c1ccccc1/C=C/[n+]1ccc(CCCCI)c2ccccc21,Potency,[1],inactive
same,Potency,[2],inactive
same,Potency,[3],49.4 µM (active)
Cc1cccc(N2CCCC2=Nc2ccc(Br)cc2C#N)c1,Potency,[4],inactive
same,Potency,[5],inactive
same,Potency,[8],inactive
Cc1ccc(C(=O)Nc2cccc(-c3ccc(N4CCOCC4)nn3)c2)cc1C,Potency,[1],inactive
same,Potency,[2],inactive
same,Potency,[3],inactive
FC(F)(F)c1ccc(CSc2nccn2-c2ccccc2)cc1,Potency,[1],inactive
Cn1cc([C@]2(O)C(=O)Nc3ccc(Br)cc32)c2ccccc21,Potency,[1],inactive
same,Potency,[2],inactive
CC[n+]1c(/C=C/C=C/N(C(C)=O)c2ccccc2)sc2ccccc21,Potency,[4],84.9 µM (active)
same,Potency,[5],inactive
CN1CC=C2C(C#N)=C(N)C(C#N)(C#N)[C@H](c3cccc(Cl)c3)C2C1 (stereo partly drawn),"activity change, negative = inhibition",[9],-16.2% [at 17.2 µM]
same,outcome,[10],inactive
same,Potency,[11],> 20.6 µM
same,Potency,[4],inactive
same,Potency,[5],inactive
CCc1ccc(-c2cc(C)no2)cc1S(=O)(=O)N1CCC(C)CC1,Potency,[1],inactive
same,Potency,[2],inactive
COc1cc2c3nnc(-c4ccc(F)cc4)c-3cn(Cc3cccc(C)c3)c2cc1OC,Potency,[4],inactive
same,Potency,[5],inactive
same,Potency,[8],inactive
Cc1ccc(-c2cc(C(=O)Nc3ccncc3)c3ccccc3n2)cc1,Potency,[1],inactive
same,Potency,[2],inactive
Cc1ccccc1/C=C1\SC(=S)N(/N=C/c2cc([N+](=O)[O-])ccc2O)C1=O,Potency,[1],inactive
same,Potency,[2],inactive
same,Potency,[3],inactive
O=C(CCN1C(=O)/C(=C/c2ccc3c(c2)OCO3)SC1=S)Nc1ccc(C(=O)O)cc1,Potency,[1],inactive
same,Potency,[2],inactive
Cc1ccc(Nc2nc3nonc3[nH]c2=O)cc1Cl,Potency,[1],inactive
same,Potency,[2],inactive
CC1CCN(C2(O)C(=O)Nc3ccc(Br)cc32)CC1 (stereo not drawn),Potency,[4],inactive
same,Potency,[8],inactive
CCCCC[C@H](C)N1C[C@@H](COCc2ccccc2)Oc2cc(N3CCC[C@H]3C(N)=O)ccc2S1(=O)=O,Potency,[1],inactive
same,Potency,[2],inactive
COc1ccc(SC[C@H](C)CN2CC[C@H](C(C)(C)C)CCC2=O)cc1,Potency,[1],inactive
same,Potency,[2],inactive
same,Potency,[3],35 µM (active)
CCCCNC(=O)C[C@@H]1C[C@@]2(C(=O)OC)CCCCC=C2N(Cc2cccc3ccccc23)C1=O,Potency,[1],inactive
same,Potency,[2],inactive
c1ccc(-c2onc(-c3ccco3)c2-c2ccc3[nH]ccc3c2)cc1,Potency,[1],inactive
same,Potency,[2],inactive
